# Measured values from PubChem BioAssay (NCI).
# This is part of a sample that, as a whole, favours compounds with a hit. Of some 79,000 tested, about 15% had one in any assay. Activity calls are given as the source filed them. Rule as the data show it: active = growth inhibition above about 70%; inactive = the rest.
# Assay: NCI Yeast Anticancer Drug Screen. Data for the sgs1 mgt1 strain (AID 161);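 also: 0% = growth of cultures given vehicle only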
# Settings: S. cerevisiae sgs1 mgt1 strain, at 50.0 µM, hits give high values
# Method: Growth inhibition of yeast strains with defined genetic alterations is measured as a screen for potential anti-cancer activity. Selected strains with alterations in DNA damage repair or cell cycle control were exposed to compounds and growth inhibition was measured relative to vehicle treated controls. The strain used in this assay is sgs1 mgt1
row,SMILES,growth inhibition
1,C[C@]12CC[C@@H]3c4ccc(OS(N)(=O)=O)cc4CC[C@H]3[C@@H]1CCC2=O,-2.05% (inactive)
2,OCC(CO)(CO)COCC(CO)(CO)COCC(CO)(CO)CO,-20.9% (inactive)
3,C=C1C(=O)O[C@@H]2C[C@@]3(C)CC(=O)C=C(C)[C@@H]3C[C@H]12,-7.2% (inactive)
4,COC(=O)C(=O)C(C(=O)C(=O)Nc1ccccc1C(C)=O)c1nc2ccc(C(=O)c3ccccc3)cc2[nH]c1=O (stereo not given),33.6% (inactive)
5,C/C(=C\COc1cc(O)c2c(c1)C(=O)c1cc(C)cc(O)c1C2=O)CCC1OC1(C)C (stereo not given),4.55% (inactive)
6,CC(C)=CC(O)C/C(C)=C/CC/C(C)=C/CCC1(C)C(CCCO)/C(=C(/C)C=O)CCC1(C)O (stereo not given),10.2% (inactive)
7,CC(C)O/N=C/c1cc(NC(=S)OC(C)C)ccc1Cl,11.1% (inactive)
8,O=C(O)CCNC(=O)c1ccccc1,-20% (inactive)
9,COC(=O)c1ccc(NC(=O)O/N=C(\Cl)C(C)C)cc1,59.7% (inactive)
10,CC1CC2(OC2C)C(=O)OC2CCN(C)C/C=C(/COC(=O)C1(C)O)C2=O (stereo not given),20.9% (inactive)
11,Clc1ccc(C2C3COc4ccccc4C3=NN2c2ccccc2)cc1 (stereo not given),-14.8% (inactive)
12,COc1ccc(-c2nc3ccccc3c(=S)n2OC(C)=O)cc1,82.1% (active)
13,Cc1cc2nn(C3CCCO3)nc2cc1C (stereo not given),-21.8% (inactive)
14,O=c1c2ccccc2nc(-c2ccccc2)n1/N=C/c1ccccc1[N+](=O)[O-],26.8% (inactive)
15,COc1cc2c(c3c1c(=O)c1ccccc1n3C)C=C([N+](=O)[O-])C(C)(C)O2,16.6% (inactive)
16,C=CCn1c2c(c3ccccc3c1=O)C(=O)c1ccccc1-2,1.7% (inactive)
17,COc1cc2c(cc1C1COc3cc4occc4cc3C1=O)OCO2 (stereo not given),4.05% (inactive)
18,Cc1ccc(NC2=N/C(=C/c3ccccc3)C(Cl)=N2)cc1,16.9% (inactive)
19,Cc1ccc2c(sc(-c3ccc4c(c3)sc(-c3ccc5c(c3)sc(-c3ccc(N(C)C)cc3)[n+]5C)[n+]4C)[n+]2C)c1S(=O)(=O)O (tested in a mixture with another compound),46.4% (inactive)
20,C=C(CCC(C(=O)O)C1CCC2(C)C3=C(CCC12C)C1(C)CCC(O)C(C)(C)C1CC3)C(C)C (stereo not given),-0.75% (inactive)

row,SMILES,growth inhibition
1,NC(=O)CC1OC(=O)Cc2cc3c(c(O)c21)C(=O)c1c(O)cccc1C3=O (stereo not given),22.4% (inactive)
2,CCCCCCCCCC(=O)CC(=O)c1c(O)cc(O)cc1O,12.2% (inactive)
3,COc1ccc(N=C(C)C(C)=Nc2ccc(OC)cc2)cc1,-15.1% (inactive)
4,Cc1ccc(F)cc1NC(=O)O/N=C(\Cl)C(C)C,-5.7% (inactive)
5,Cc1ccc(/C=N/Nc2nc3ccccc3s2)s1,-9.55% (inactive)
6,C=C(C)C1CC2(C)C(C)CC(OC(=O)/C(C)=C\C)CC2C(OC(=O)/C(C)=C\C)C1O (stereo not given),31.2% (inactive)
7,COC(=O)C(=O)C(C(=O)C(=O)Nc1ccc(Cl)c(Cl)c1)c1nc2ccc(C(=O)c3ccccc3)cc2[nH]c1=O (stereo not given),-15.1% (inactive)
8,C=C(C)C(=O)OC1CC2(C)OC(=CC2=O)C(C)CC2OC(=O)C(=C)C12 (stereo not given),29% (inactive)
9,CC(=O)c1ccc(NC(=O)/C(CC(=O)/C=C/c2ccccc2)=N/NC(N)=S)cc1,23.9% (inactive)
10,COC(=O)c1cnn2c1n[n+]([O-])c1ccccc12,-33.1% (inactive)
11,CC(C)=CCc1cc(C2COc3cc4c(c(O)c3C2=O)C=CC(C)(C)O4)c(O)cc1O (stereo not given),92% (active)
12,CC1=CC(=O)c2ccc(C)cc2C1=O,-6.9% (inactive)
13,NC(N)=Nc1ccc(CC(N)C(=O)O)cc1 (stereo not given),-13.4% (inactive)
14,O=C(O)c1cn(C2CC2)c2cc(N3CCNCC3)c(F)cc2c1=O,-13.1% (inactive)
15,CC(C)Cc1ccc(C(C)C(=O)O)cc1 (stereo not given),-4.5% (inactive)
16,CC1(C)S[C@H](CN)N[C@H]1C(=O)OC(c1ccccc1)c1ccccc1,5.25% (inactive)
17,COc1cc2oc3c(c(=O)c2c(O)c1/C=C/C(C)C)CCC(C)(C)Oc1cc(O)ccc1-3,49% (inactive)
18,CC(=Nc1ccncc1)C(C)=Nc1ccncc1,89.8% (active)
19,COC(=O)C1=CO[C@@H](OC2OC(CO)C(O)C(O)C2O)[C@H]2[C@@H](C)[C@@H](O)[C@@H](O)[C@@H]12 (stereo not given in full),-0.75% (inactive)
20,N#CC1(C#N)C2CCCCC23OC(=N)C1(C#N)C(c1ccco1)O3 (stereo not given),-29.2% (inactive)
